PubChem BioAssay (NCATS)
Results filed as inconclusive are left out. A call without a number means that no potency is given here. Values without a mark were called inactive. Active and inactive are the calls of the source. Calls come from the whole dose curve; as a rule, active = well fitted curve in the direction sought with a large enough effect; inconclusive = small, poorly fitted or top-dose-only effect, or another doubt; inactive = no such curve, though single readings can be large; an effect the other way counts as inactive or inconclusive.

Assays:
[1] = Primary qHTS for inhibitors of nuclear receptor binding SET domain protein 2 (NSD2) in an isogenic RCH-ACV NSD2 p.E1099K mutant (9B) (AID 1645876); note: nearly all actives have a fitted effect of over 70% in size
[2] = Primary qHTS for inhibitors of nuclear receptor binding SET domain protein 2 (NSD2) in an RCH-ACV wild type WT cells (2C) (AID 1645877); note: nearly all actives have a fitted effect of over 70% in size; note: potency is the fitted concentration of half-maximal effect
[3] = target: Rap guanine nucleotide exchange factor 3 (Homo sapiens) (UniProt O95398); experiment: Confirmatory qHTS for agonist of cAMP-regulated guanine nucleotide exchange factor 3 (EPAC1) (AID 1645881);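 note: EPAC1 catalysed release of BODIPY-GDP from Rap1B seen as fluorescence loss; nearly all actives have a fitted effect of over 75% in size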
Chain of Rap guanine nucleotide exchange factor 3 (Homo sapiens) (O95398 whole entry, looked up): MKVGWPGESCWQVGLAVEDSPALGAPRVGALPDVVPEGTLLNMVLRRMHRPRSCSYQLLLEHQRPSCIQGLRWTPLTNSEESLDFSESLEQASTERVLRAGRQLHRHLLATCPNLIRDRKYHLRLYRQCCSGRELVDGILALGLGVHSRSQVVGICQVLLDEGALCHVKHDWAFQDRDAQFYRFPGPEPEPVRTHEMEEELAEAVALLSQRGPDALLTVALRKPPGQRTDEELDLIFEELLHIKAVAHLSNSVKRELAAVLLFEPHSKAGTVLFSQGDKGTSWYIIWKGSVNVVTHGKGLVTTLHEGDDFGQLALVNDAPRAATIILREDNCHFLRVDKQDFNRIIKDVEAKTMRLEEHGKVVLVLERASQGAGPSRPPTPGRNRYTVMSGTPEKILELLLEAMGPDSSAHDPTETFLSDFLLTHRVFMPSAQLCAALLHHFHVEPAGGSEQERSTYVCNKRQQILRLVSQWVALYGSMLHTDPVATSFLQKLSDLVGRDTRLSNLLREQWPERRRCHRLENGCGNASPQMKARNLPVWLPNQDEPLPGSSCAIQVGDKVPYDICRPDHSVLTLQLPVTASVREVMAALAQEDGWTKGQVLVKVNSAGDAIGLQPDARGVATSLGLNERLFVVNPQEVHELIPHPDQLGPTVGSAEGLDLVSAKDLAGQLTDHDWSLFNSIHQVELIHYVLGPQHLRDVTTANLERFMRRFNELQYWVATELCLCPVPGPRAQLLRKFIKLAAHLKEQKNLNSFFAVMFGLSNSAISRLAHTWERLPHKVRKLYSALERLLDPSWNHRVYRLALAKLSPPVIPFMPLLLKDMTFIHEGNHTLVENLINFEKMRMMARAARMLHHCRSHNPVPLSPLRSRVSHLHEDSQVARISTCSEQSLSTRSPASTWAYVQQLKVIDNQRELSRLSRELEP

Q: Which results are given for C/C=C(\C)C(=O)O[C@@H]1CC2[C@@H](CC=C3C[C@@H](O[C@H]4C[C@H](OC)[C@H](O[C@H]5C[C@H](OC)[C@H](O[C@H]6C[C@H](OC)[C@H](O[C@H]7C[C@@H](OC)[C@H](O[C@@H]8O[C@H](CO)[C@@H](O)[C@H](O)[C@H]8O)[C@@H](C)O7)[C@@H](C)O6)[C@@H](C)O5)[C@@H](C)O4)CC[C@@]32C)[C@@]2(O)CC[C@H](C(C)=O)[C@@]12C (stereo partly specified)?
A: activity change, negative = viability loss [1]: -12.3% [at 9.23 µM]; activity change, negative = cell killing [2]: -18.8% [at 9.23 µM]

Q: For C[C@@H]1O[C@@H](O[C@H]2[C@H](O[C@H]3[C@H](O[C@H]4CC[C@@]5(C=O)C(CC[C@]6(C)C5CC=C5C7CC(C)(C)C[C@@H](O)[C@]7(C)CC[C@]56C)C4(C)C)O[C@H](C(=O)O)[C@@H](O)[C@@H]3O)OC[C@@H](O)[C@@H]2O)[C@H](O)[C@H](O)[C@H]1O (stereo partly specified), which activity change, negative = viability loss [1] is on record?
A: The activity change, negative = viability loss was -2.85% [at 9.23 µM].

Q: And the activity change, negative = cell killing [2]?
A: The activity change, negative = cell killing was -3.05% [at 9.23 µM].

Q: Which Potency [1] does the source give for C=C1CC2(C(=O)O)CC1CCC2C1(C)CCCC2(C)C(=O)OC(O)C21 (stereo unspecified) here?
A: Its Potency is “inactive”.

Q: What about the Potency [2] of the same compound?
A: The Potency was “inactive”.

Q: With C=CC(C)(O)CC/C=C(/C)C(=O)OC1C(OC2OCC(OC3OC(CO)C(O)C(O)C3O)C(OC3OCC(O)C(OC4OC(C)C(O)C(O)C4O)C3O)C2O)COC(OC(=O)C23CCC(C)(C)CC2C2=CCC4C5(C)CCC(OC6OC(CO)C(OC7OC(CO)C(O)C(OC8OCC(O)C(O)C8O)C7O)C(O)C6O)C(C)(C)C5CCC4(C)C2(C)CC3O)C1O (stereo unspecified) as the compound, how does the activity change, negative = cell killing [2] read?
A: Its activity change, negative = cell killing is -25% [at 4.96 µM].

Q: With CC(C)C(=O)OCC(=O)[C@@]12O[C@H](C3CCCCC3)O[C@@H]1C[C@H]1[C@@H]3CCC4=CC(=O)C=C[C@]4(C)[C@H]3[C@@H](O)C[C@@]12C as the compound, how does the Potency [2] read?
A: The Potency was 0.0209 µM (active).

Q: Which results are given for C=C1CC[C@H]2[C@@H](/C=C(\C)C(=O)[C@@]3(OC(C)=O)C[C@H](C)[C@H](OC(C)=O)[C@@H]3[C@H]1OC(C)=O)C2(C)C?
A: Potency [1]: inactive; Potency [2]: inactive

Q: For O=C(OCc1cccc(O)c1O[C@@H]1O[C@H](CO)[C@@H](O)[C@H](O)[C@H]1O)C1(O)C(=O)C2C=CC1C1C=CC(=O)C(O)(C(=O)OCc3cccc(O)c3O[C@@H]3O[C@H](CO)[C@@H](O)[C@H](O)[C@H]3O)C21 (stereo partly specified), which activity change, negative = viability loss [1] is on record?
A: Its activity change, negative = viability loss is -9.51% [at 9.23 µM].

Q: And the activity change, negative = cell killing [2]?
A: Its activity change, negative = cell killing is -22.5% [at 9.23 µM].

Q: For C=C1CCC2C(C)(C)CC(=O)CC2(C)C1CCC(C)CCOC(C)=O (stereo unspecified), which Potency [1] is on record?
A: The Potency was “inactive”.

Q: What about the Potency [2] of the same compound?
A: The Potency was “inactive”.

Q: With CC1=C(/C=C/C(C)=C/C=C/C(C)=C/C=C/C=C(C)/C=C/C=C(C)/C=C/C2=C(C)CCCC2(C)C)C(C)(C)CCC1 as the compound, how does the Potency [2] read?
A: The Potency was 18.6 µM (active).

Q: With CC1(C)CC2C(C1)C1(C)CCC13OC3(CO)C2O (stereo unspecified) as the compound, how does the Potency [1] read?
A: The Potency was “inactive”.

Q: What about the Potency [2] of the same compound?
A: Its Potency is “inactive”.

Q: For CCCOc1ccn2c(C(C)=O)cc(-c3ccccc3S(C)(=O)=O)c2c1, which Potency [2] is on record?
A: Its Potency is 18.6 µM (active).

Q: With NCCOCCOCCNC(=O)Cc1ccc(Nc2nc(NCc3ccc(F)cc3)nc(NCC3CCCCC3)n2)cc1 as the compound, how does the Potency [2] read?
A: Its Potency is 16.3 µM (active).

Q: Which Potency [2] does the source give for Nc1c(Br)cc(Br)cc1CNC1CCC(O)CC1 (stereo unspecified) here?
A: The Potency was “inactive”.

Q: With COc1cc(C2OCC3C(c4ccc(OC5OC(CO)C(O)C(O)C5O)c(OC)c4)OCC23)ccc1O (stereo unspecified) as the compound, how does the Potency [2] read?
A: Its Potency is “inactive”.

Q: For CC(C)(C)NC(=O)[C@@H]1C[C@@H]2CCCC[C@@H]2CN1C[C@@H](O)[C@H](Cc1ccccc1)NC(=O)[C@H](CC(N)=O)NC(=O)c1ccc2ccccc2n1, which outcome [3] is on record?
A: Its outcome is “inactive”.

Q: For CC1(C)O[C@@]2(C)CC[C@@H]1C[C@@H]2OC1OC(CO)C(O)C(O)C1O (stereo partly specified), which Potency [1] is on record?
A: Its Potency is “inactive”.

Q: What about the Potency [2] of the same compound?
A: The Potency was “inactive”.

Q: With CC(C)(O)/C=C1/C(=O)C(C)(C)C(=O)C(C)(C)C1(O)O[C@@H]1O[C@H](COC(=O)c2cc(O)c(O)c(O)c2)[C@@H](O)[C@H](O)[C@H]1O (stereo partly specified) as the compound, how does the Potency [1] read?
A: Its Potency is “inactive”.

Q: And the Potency [2]?
A: The Potency was “inactive”.

Q: Which Potency [1] does the source give for CC1(O)CCC2C(C(=O)O)=COC(OC3OC(CO)C(O)C(O)C3OC(=O)/C=C/c3ccc(O)cc3)C21 (stereo unspecified) here?
A: The Potency was “inactive”.

Q: What about the Potency [2] of the same compound?
A: The Potency was “inactive”.

Q: Which Potency [2] does the source give for CCC(=O)O[C@]1(C(=O)CCl)[C@@H](C)C[C@H]2[C@@H]3C[C@H](F)C4=CC(=O)C=C[C@]4(C)[C@@]3(F)[C@@H](O)C[C@@]21C here?
A: The Potency was “inactive”.

Q: Which Potency [1] does the source give for CC(=O)O[C@H](C[C@@H](C)[C@H]1C(=O)[C@H](O)[C@@]2(C)[C@@H]3CCC4C(C)(C)[C@@H](O[C@@H]5OC[C@H](O)[C@H](O)[C@H]5O)CC[C@@]45C[C@@]35CC[C@]12C)[C@@H]1OC1(C)C (stereo partly specified) here?
A: Its Potency is “inactive”.

Q: And the Potency [2]?
A: The Potency was “inactive”.
